± gives the standard deviation of the averaged measurements.
Experiments:
Experiment in all cases: cell viability (% of vehicle); higher = less cytotoxic
Settings in all cases: 10 µM; 72 h
HCI01 = test system: HCI01 (cells of a triple-negative basal-like breast cancer xenograft)
HCI03 = test system: HCI03 (cells of an ER-positive luminal breast cancer xenograft)
HCI09 = test system: HCI09 (cells of a triple-negative luminal androgen receptor type breast cancer xenograft)
HCI11 = test system: HCI11 (cells of an ER-positive luminal breast cancer xenograft)
HCI13 = test system: HCI13 (cells of an ER-positive luminal breast cancer xenograft)
HCI16 = test system: HCI16 (cells of a triple-negative basal-like breast cancer xenograft)
UCD52 = test system: UCD52 (cells of a triple-negative basal-like breast cancer xenograft)
WHIM2 = test system: WHIM2 (cells of a triple-negative basal-like breast cancer xenograft)
WHIM30 = test system: WHIM30 (cells of a triple-negative basal-like breast cancer xenograft)
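Also: PDX cells carrying CMV promoter-driven luciferase, viability read as total photon flux per second by IVIS imaging following D-luciferin, vehicle control 0.1% DMSO.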

| Structure (SMILES) | cell viability (HCI01) | cell viability (HCI03) | cell viability (HCI09) | cell viability (HCI11) | cell viability (HCI13) | cell viability (HCI16) | cell viability (UCD52) | cell viability (WHIM2) | cell viability (WHIM30) |
| --- | --- | --- | --- | --- | --- | --- | --- | --- | --- |
| CN1c2ccccc2C(NCCCCCCC(=O)[O-])c2ccc(Cl)cc2S1(=O)=O.[Na+] (centres undefined) [Tianeptine sodium] | 132 ± 22 | 134 | 95.1 ± 10 | 122 | 95.95 ± 0.8 | 120 | 122 ± 4.6 | 85.3 ± 8 | 142.2 ± 0.38 |
| CCC(COC(=O)c1cc(OC)c(OC)c(OC)c1)(c1ccccc1)N(C)C (centres undefined) [Trimebutine] | 116 ± 6.9 | 109 | 103 ± 7.8 | 92.9 | – | 135 | 84.9 ± 15 | 96.2 ± 2.8 | 111.2 ± 0.53 |
| Cc1cc(O)ccc1Cl [Chlorocresol] | 114 ± 41 | 120 | 88.6 ± 17 | 85.9 | 77.6 ± 8.4 | 107 | 87.1 ± 2.5 | 98.6 ± 25 | 91.9 ± 1.3 |
| Cc1cccc(C(C)c2cnc[nH]2)c1C.Cl (centres undefined) [Medetomidine HCl] | 108 ± 7.7 | 102 | 93.2 ± 21 | 103 | 100.9 ± 1 | 95.4 | 87.4 ± 2.9 | 89.3 ± 22 | 113 ± 5.8 |
| CN(C)C1C(=O)C(C(N)=O)=C(O)C2(O)C(=O)C3=C(O)c4c(O)cccc4C(C)(O)C3CC12.Cl (centres undefined) [Tetracycline Hydrochloride] | 105 ± 10 | 108 | 89.46 ± 0.85 | 96.7 | 92.1 ± 4.3 | 87.5 | 77.3 ± 1.4 | 77.1 ± 20 | 116 ± 19 |
| Cc1ccc(-n2nccn2)c(C(=O)N2CCN(c3nc4cc(Cl)ccc4o3)CCC2C)c1 (centres undefined) | 136 ± 9.6 | 88 | 39.5 ± 27 | 93.5 | 101 ± 34 | 101 | 91.9 ± 10 | 118 ± 22 | 136 ± 3.4 |
| CC(=O)Nc1cc([As](=O)(O)O)ccc1O [Arsonic acid] | 105 ± 4.4 | 144 | 102 ± 22 | 112 | 73.2 ± 4.5 | 105 | 112 ± 25 | 101 ± 23 | 132 ± 15 |
| CNCC(=O)c1ccc(O)c(O)c1.Cl [Adrenalone HCl] | 111 ± 21 | 116 | 104 ± 15 | 107 | 88.5 ± 7.3 | 152 | 99.9 ± 5.5 | 87.8 ± 1.7 | 106 ± 7.2 |
| O=C(O)c1nn(Cc2ccc(Cl)cc2Cl)c2ccccc12 [Lonidamine] | 88.9 ± 18 | 112 | 92.9 ± 6.3 | 82.9 | 85.1 ± 8.5 | 124 | 82.6 ± 1.7 | 80.2 ± 32 | 138.9 ± 1.1 |
| CCN(C)C(=O)Oc1cccc(C(C)N(C)C)c1.O=C(O)C(O)C(O)C(=O)O (centres undefined) [Rivastigmine Tartrate] | 115.8 ± 0.12 | 116 | 127 ± 62 | 119 | 133 ± 51 | 151 | 111 ± 15 | 91.8 ± 31 | 131 ± 13 |
| COc1ccc(C(CN(C)C)C2(O)CCCCC2)cc1.Cl (centres undefined) [Venlafaxine] | 103 ± 4.2 | 139 | 99.26 ± 0.21 | 103 | 124 ± 11 | 106 | 119 ± 17 | 118 ± 10 | 169 ± 35 |
| CCC1(c2cccc(O)c2)CCCCN(C)C1.Cl (centres undefined) [Meptazinol HCl] | 69.9 ± 42 | 141 | 98.1 ± 10 | 94 | 111 ± 5 | 112 | 85.7 ± 6 | 91.8 ± 33 | 181.3 ± 0.74 |
| CC(=O)OC1CC2CCC3C(CCC4(C)C3CC([N+]3(C)CCCCC3)C4OC(C)=O)C2(C)CC1[N+]1(C)CCCCC1.[Br-].[Br-] (centres undefined) [Pancuronium dibromide] | 99.4 ± 8.2 | 106 | 105 ± 2.1 | 93.3 | – | 95.5 | 79.4 ± 3.5 | 94.3 ± 4.8 | 103 ± 4.2 |
| C[N+]1(C)[C@@H]2C[C@@H](OC(=O)C(CO)c3ccccc3)C[C@H]1[C@@H]1O[C@@H]12.[Br-] (some centres undefined) [Methscopolamine] | 106 ± 8.5 | 128 | 107 ± 9.7 | 93.2 | – | 97.9 | 80.6 ± 12 | 87.7 ± 8 | 138.9 ± 0.7 |
| O=c1[nH]c2ccccc2n1C1CCN(CCCC(c2ccc(F)cc2)c2ccc(F)cc2)CC1 [Pimozide] | 103 ± 21 | 104 | 48.1 ± 31 | 70.4 | 69.39 ± 0.41 | 103 | 86.7 ± 16 | 103 ± 24 | 93.69 ± 0.39 |
| CC(C)OC(=O)[C@H](C)N[P@](=O)(CO[C@H](C)Cn1cnc2c(N)ncnc21)Oc1ccccc1 | 97.2 ± 1.3 | 109 | 87.9 ± 11 | 112 | 65.7 ± 8 | 183 | 103.7 ± 0.83 | 117.1 ± 0.62 | 144 ± 8.2 |
| CN1[C@@H]2C[C@@H](O)C[C@H]1[C@@H]1O[C@@H]12 [Scopine] | 134 ± 21 | 138 | 110 ± 8.5 | 110 | 129 ± 14 | 99 | 103 ± 18 | 112 ± 21 | 144 ± 4 |
| CCCC1CC(=O)N(C(CC)C(N)=O)C1 (centres undefined) [Brivaracetam] | 98 ± 7 | 163 | 97.1 ± 1.8 | 89.3 | 87.83 ± 0.76 | 101 | 106 ± 1.4 | 98.2 ± 12 | 128 ± 11 |
| CC(C)NCC(O)c1ccccc1Cl.Cl (centres undefined) [Clorprenaline HCL] | 104 ± 18 | 121 | 73.1 ± 30 | 93.9 | 83.1 ± 11 | 104 | 90.6 ± 16 | 88.3 ± 13 | 103 ± 2.4 |
| CC(=Cc1csc(C)n1)C1CC2OC2(C)CCCC(C)C(O)C(C)C(=O)C(C)(C)C(O)CC(=O)O1 (centres undefined) [Epothilone B (EPO906, Patupilone)] | 154 ± 16 | 119 | 91.4 ± 4.8 | 99.2 | 111 ± 2.6 | – | 78.2 ± 9.1 | 75.9 ± 13 | 137 ± 13 |
| CC12CCC3C(CC=C4CC(O)CCC43C)C1CCC2=O (centres undefined) [Dehydroepiandrosterone (DHEA)] | 124 ± 8.8 | 107 | 87 ± 21 | 112 | 111 ± 12 | 102 | 98.2 ± 9.5 | 93.3 ± 20 | 111 ± 4 |
| CN(C)C(=O)C(CCN1CCC(O)(c2ccc(Cl)cc2)CC1)(c1ccccc1)c1ccccc1.Cl [Loperamide HCl] | 102 ± 20 | 84.8 | 53.5 ± 15 | 98.7 | 79.2 ± 6.6 | 95.1 | 49.1 ± 1.4 | 59.8 ± 8.3 | 102 ± 9.7 |
| Cc1cccc(Cc2cnc[nH]2)c1C.Cl [Detomidine HCl] | 118 ± 4 | 114 | 96.9 ± 30 | 97.2 | 79.4 ± 6.8 | 92 | 84.9 ± 4.3 | 85.5 ± 32 | 135 ± 3 |
| CCOC(=O)c1cncn1C(C)c1ccccc1.Cl (centres undefined) [Etomidate hydrochloride] | 137 ± 30 | 155 | 125 ± 37 | 117 | – | 117 | 97.3 ± 9.7 | 145 ± 30 | 76.4 ± 5.3 |
| Cl.NCCc1c[nH]c2ccc(O)cc12 [Serotonin HCl] | 103 ± 13 | 132 | 99.9 ± 4 | 94.8 | 57.8 ± 1.6 | 109 | 100 ± 9.6 | 137 ± 45 | 163 ± 26 |
| CCN(C)C(=O)Oc1cccc(C(C)N(C)C)c1 (centres undefined) [Rivastigmine] | 107 ± 11 | 112 | 109 ± 4.2 | 106 | 98.3 ± 1.7 | 96.3 | 101 ± 7.6 | 103 ± 16 | 118 ± 9.7 |

Source: the supplement of paper PMC6992640
